Assay: stimulators of nuclear beta-catenin in C2C12, primary screen, imaging, WNT3A-conditioned medium, mouse C2C12, NPC library (AID 1117326); further: reference of the scale not given here
Conditions: stimulation, at 2 µM, stronger effect = higher value

SMILES | nuclear beta-catenin stimulation
CN(C)CC[C@@H](c1ccc(Br)cc1)c1ccccn1 | -0.3%
CCN(CC)CCNC(=O)c1ccc(NC(C)=O)cc1 | 1%
CC(C(=O)O)c1ccc(CC2CCCC2=O)cc1 (stereo not drawn) | -0.2%
Cc1cn([C@H]2C=C[C@@H](CO)O2)c(=O)[nH]c1=O | 1.1%
C[C@H](NC(CCc1ccccc1)C(=O)O)C(=O)N1CCC[C@H]1C(=O)O (stereo partly drawn) | -2.8%
CCOC(=O)c1ncn2c1CN(C)C(=O)c1cc(F)ccc1-2 | -0.7%
CC(=O)[C@]1(O)Cc2c(O)c3c(c(O)c2[C@@H](O[C@H]2C[C@H](N)[C@H](O)[C@H](C)O2)C1)C(=O)c1ccccc1C3=O | 94.8%
C=CCc1ccccc1OCC(O)CNC(C)C (stereo not drawn) | -0.5%
Cc1[nH]c(=O)c(C#N)cc1-c1ccncc1 | 0.4%
Nc1c2c(nc3ccccc13)CCCC2O (stereo not drawn) | -0.9%
Nc1nc2c(ncn2COC(CO)CO)c(=O)[nH]1 | 1.2%
CCN1CCC[C@H]1CNC(=O)c1c(O)c(Cl)cc(Cl)c1OC | 3.4%
Cc1cccc(C)c1NC(=O)C(C)N (stereo not drawn) | 1.2%
Nc1nnc(-c2cccc(Cl)c2Cl)c(N)n1 | 0.5%
NNc1nncc2ccccc12 | -1.5%
CCN1CCCC1CNC(=O)c1cc(S(=O)(=O)CC)c(N)cc1OC (stereo not drawn) | -0.8%
C=Cc1c(C)c2cc3[nH]c(cc4nc(cc5nc(cc1[nH]2)C(C)=C5CCC(=O)O)C(CCC(=O)O)=C4C)c(C)c3C=C | 0.1%
Clc1ccc2nsnc2c1NC1=NCCN1 | -0.6%
COc1cc(C(=O)OCCCN2CCCN(CCCOC(=O)c3cc(OC)c(OC)c(OC)c3)CC2)cc(OC)c1OC | 1.7%

SMILES | nuclear beta-catenin stimulation
CCc1c(C)[nH]c2c1C(=O)C(CN1CCOCC1)CC2 (stereo not drawn) | -0.2%
COc1ccccc1N1CCN(CC(O)COc2cccc3ccccc23)CC1 (stereo not drawn) | 1.7%
CN(C)CC[C@@H](c1ccc(Cl)cc1)c1ccccn1 | 0.3%
CN(C)CCOC(=O)COc1ccc(Cl)cc1 | 1%
Brc1c(NC2=NCCN2)ccc2nccnc12 | -0.6%
O=C1N(c2ccccc2)c2ccccc2C1(Cc1ccncc1)Cc1ccncc1 | 3.8%
CN(Cc1cnc2nc(N)nc(N)c2n1)c1ccc(C(=O)N[C@@H](CCC(=O)O)C(=O)O)cc1 | 41%
Nc1ccn([C@H]2CC[C@@H](CO)O2)c(=O)n1 | -1.5%
CCN1CCC[C@H]1CNC(=O)c1cc(S(N)(=O)=O)ccc1OC | 0.2%
Oc1ccc(C2CNCCc3c2cc(O)c(O)c3Cl)cc1 (stereo not drawn) | 7.9%
Cc1ccc(C(=O)Nc2ccc(S(=O)(=O)O)c3cc(S(=O)(=O)O)cc(S(=O)(=O)O)c23)cc1NC(=O)c1cccc(NC(=O)Nc2cccc(C(=O)Nc3cc(C(=O)Nc4ccc(S(=O)(=O)O)c5cc(S(=O)(=O)O)cc(S(=O)(=O)O)c45)ccc3C)c2)c1 | -0.5%
NC1CCN(c2cccc(Cl)n2)CC1 | 1.1%
COc1ccc(C2CNC(=O)C2)cc1OC1CCCC1 (stereo not drawn) | -0.4%
CNCC(O)c1ccc(O)c(O)c1 (stereo not drawn) | -0.9%
CNC[C@H](O)c1cccc(O)c1 | 1.7%
Cc1scc2c1N(C(=O)CN1CCN(C)CC1)c1ccccc1NC2=O | 1.6%
C=CC(N)CCC(=O)O (stereo not drawn) | 0.5%
OCc1cc(C(O)CNCCCCCCOCCCCc2ccccc2)ccc1O (stereo not drawn) | 0.3%
C[N+](C)(C)CCCCCC[N+](C)(C)C | -1.6%
